Experimental data from PubChem BioAssay AID504806 (National Center for Advancing Translational Sciences (NCATS), 2011).
The source made the active and inactive calls. Calls follow the shape of the dose curve; as a rule, active = well fitted activation curve with a large enough effect; inactive = flat fitted curve, though single readings scatter.

Assay: Followup screen of LOPAC molecules that induce DNA re-replication in SW480 adenocarcinoma cells
Details: Hoechst nuclear DNA content imaging, 48 h; series mostly up to 46.1 µM
Source text: NIH Molecular Libraries Probe Production Network [MLPCN] NIH Chemical Genomics Center [NCGC] MLPCN Grant: Fast Track K99 CA136555 Assay Provider: Melvin DePamphilis, NICHD, NIH Assay Overview Eukaryotic cells normally restrict genome duplication to once per cell division. When this process is aberrant, DNA re-replication occurs when cells reinitiate DNA replication before the first round of replication is complete. DNA re-replication induces the DNA damage response, arrests cell proliferation, and triggers apoptosis. The cell cycle components cyclin A, Cdt-1, Cdc6 and geminin are critical regulators of this process and their misregulation results in DNA re-replication in normal and cancer cells. To identify compounds that induce re-replication in normal cells, an image-based assay was used to measure DNA content of nuclei, as detected by the fluorescent DNA binding dye, Hoechst. Cell nuclei were imaged by a fluorescence scanning plate imager and compounds that induce DNA re-replication were identified by the increase of nuclei with elevated fluorescence intensity.
Assay Protocol Summary For screening, 250 cells in 5 uL/well were dispensed into black clear 1536-well plates (Aurora) using a solenoid-based dispenser. Following transfer of 23 nL compound or DMSO vehicle by a pin tool, the plates were incubated 48 hr at 37 C and 5% CO2. After addition of 1 uL/well Hoescht stain, the plates were incubated 40 min at 37 C, 5% CO2 and total intensity of fluorescent objects (nuclei) were enumerated by an Acumen Explorer Ex3 (TTP LabTech) fluorescence scanning plate imager (405 nm excitation, 500-530 nm emission). Keywords: NIH Roadmap, MLPCN, MLI, MLSMR, qHTS, NCGC, DNA replication, cancer

Compound | Potency
CCN(CC)C(=S)SSC(=S)N(CC)CC.[Cl-].[Cl-].[Cu+2] | 37.8 nM (active)
CS(C)=O.[Cl-].[Cl-].[Cu+2] | inactive
CCN(CC)C(=S)SSC(=S)N(CC)CC | 30 nM (active)
CCCCCCN(CCCCCC)C(=O)Cc1c(-c2ccc(F)cc2)[nH]c2ccccc12 | 26800 nM (active)
CC(=O)[O-].CS(C)=O.[Cu+] | inactive
CC(=O)[O-].CCN(CC)C(=S)SSC(=S)N(CC)CC.[Cu+] | 37.8 nM (active)
